This passage reports Potency, max response and activity change, negative = inhibition results from PubChem BioAssay (NCATS).

The structures appear in SMILES notation. Records with an inconclusive call do not appear. Calls of active or inactive are those of the source. Unless noted, the call rests on the fitted dose curve; in most records, active means well fitted curve in the direction sought with a large enough effect; inconclusive means small, poorly fitted or top-dose-only effect, or another doubt; inactive means no such curve, though single readings can be large; an effect the other way counts as inactive or inconclusive.

The target of assay [1] is Cytochrome P450 3A4 (Homo sapiens) (UniProt P08684). The assay can be described thus: qHTS Assay for Inhibitors and Substrates of Cytochrome P450 3A4 (AID 884). Further: nearly all actives have a fitted effect of over 50% in size. Further: potency means the concentration at half of the fitted maximal effect. On activity change, negative = inhibition: on the % scale 0 is the no-effect control and ±100 the full control effect. The method in brief: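 Luminescent readout of luciferin produced by CYP3A4 (20 nM) dealkylation of Luciferin-PPXE, 25 uM (its KM). NADPH-driven reaction ran 60 min at RT after 10 min compound preincubation; data scaled to 57 uM ketoconazole as 100% inhibition.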

The target is the same in assay [2]. The assay can be described thus: qHTS Assay for Activators of Cytochrome P450 3A4 (AID 885). Further: nearly all actives have a fitted effect of over 65% in size. The gist of the method:
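Luminescent readout of luciferin formed from 25 uM Luciferin-PPXE (KM level) by 20 nM CYP3A4 in 200 mM KPO4, with 60 min NADPH-driven reaction at room temperature after 10 min compound exposure. Ketoconazole (57 uM) defined 100% inhibition.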

Assay [3] is described as follows: Confirmation and Secondary Assay for Modulators of Hemoglobin Beta Chain Splicing at IVS2 654 locus (AID 910).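 Further: HeLa cells stably carrying EGFP split by mutant beta-globin IVS2-654 intron; per-well total GFP intensity by laser scanning cytometry after 2-day treatment; % of control where 0% means no effect.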 The method in brief:
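Readout: per-well total peak green fluorescence (488 nm ex, 500–520 nm em) from objects 5–250 µm, reflecting correct splicing of an EGFP-654 reporter. Compounds were applied for 2 days at 37 °C to overnight-plated HeLa EGFP-654 cells; controls were DMSO and 500 nM IVS2-654 PNA.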

Assay [4] can be described thus: Confirmation and Secondary Assay for Modulators of Hemoglobin Beta Chain Splicing at IVS2 705 locus (AID 930).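 Further: HeLa cells stably expressing the EGFP-705 splicing reporter; GFP fluorescence per well restored by corrected splicing of the IVS2-705 intron in EGFP; % of control where 0% means no effect.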 The method in brief:
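Assay measures total GFP intensity per well in HeLa EGFP-705 cells after 2 days with compound; mis-splicing normally truncates EGFP, so fluorescence indicates corrected splicing.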

Assay [5] can be described thus: qHTS Assay for Lipid Storage Modulators (AID 1519; calls by dose curve; further: potency means the concentration at half of the fitted maximal effect; on activity change, negative = inhibition: on the % scale 0 is the no-effect control and ±100 the full control effect). The settings on record: Drosophila S3 cells, BODIPY lipid droplet/cell ratio, laser cytometry, cells loaded with oleic acid; for activity change, negative = inhibition: at 57.5 µM (top of the series). The gist of the method:
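Cells seeded at 5,000 per well were treated with compounds over a concentration series and loaded with oleic acid (400 uM, as added). Lipid droplet fluorescence (488 nm excitation, 500-530 nm channel) was read by laser-scanning cytometry and normalized to 20 uM Triacsin C.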

[6] abbreviates: measured here: cell count channel max response.
Where [7] appears, read: measured here: lipid channel max response.

Sequence of Cytochrome P450 3A4 (Homo sapiens) (P08684 whole entry, looked up): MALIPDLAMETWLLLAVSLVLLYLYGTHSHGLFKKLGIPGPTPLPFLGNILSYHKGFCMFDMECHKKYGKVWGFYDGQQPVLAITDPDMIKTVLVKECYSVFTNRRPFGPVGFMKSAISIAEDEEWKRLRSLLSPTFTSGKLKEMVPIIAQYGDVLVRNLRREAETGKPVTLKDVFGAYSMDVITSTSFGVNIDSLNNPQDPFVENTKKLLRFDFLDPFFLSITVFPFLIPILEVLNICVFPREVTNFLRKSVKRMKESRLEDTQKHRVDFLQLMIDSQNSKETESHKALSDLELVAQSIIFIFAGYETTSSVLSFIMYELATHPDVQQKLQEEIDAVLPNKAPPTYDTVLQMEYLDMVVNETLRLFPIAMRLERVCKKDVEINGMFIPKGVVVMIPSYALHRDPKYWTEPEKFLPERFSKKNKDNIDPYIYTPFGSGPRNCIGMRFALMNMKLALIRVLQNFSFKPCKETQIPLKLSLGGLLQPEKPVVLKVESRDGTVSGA

With `COC(=O)CC1C(C)(C)C(OC(C)=O)C2[C@H](OC(C)=O)[C@]34O[C@]2(O)[C@]1(C)C3CC[C@]1(C)C4=CC(=O)OC1c1ccoc1` (stereo partly drawn), the Potency in assay [1] was 2 µM (active); in assay [5], 15.8 µM (active). Besides, the Potency entry in assay [2], in assay [3] and in assay [4] was “inactive” in each case. Besides, the max response in assay [5] (setting [6]) is -16.6%; in assay [5] (setting [7]), -68.9%.
As for `CCCCCCCCCCCCCCC(C(=O)OC)C(O)(CC(=O)OC)C(=O)OC` (stereo not drawn), the Potency entry in assay [1], in assay [3] and in assay [4] was “inactive” throughout. Also, the activity change, negative = inhibition in assay [5] was -24% (inactive). In addition, the figures for the max response in assay [5] (setting [6]) and in assay [5] (setting [7]) were -1.14% and -26.9%, respectively.
With `COC(=O)CC1C(C)(C)C(=O)C2CC3=C(CC[C@]4(C)C3=CC(=O)OC4c3ccoc3)[C@@]1(C)C2=O` (stereo partly drawn), the Potency in assay [1] was 2.51 µM (active). The Potency entry in assay [2], in assay [3] and in assay [4] was “inactive” in each case. Also, in assay [5], the activity change, negative = inhibition is -1.73% (inactive). Moreover, the max response was 16% in assay [5] (setting [6]) and 14.2% in assay [5] (setting [7]).
For the compound `CC(C)C1=CC2=CC[C@@H]3[C@](C)(CO)CCC[C@]3(C)C2CC1` (stereo partly drawn), the Potency entry in assay [1], in assay [3] and in assay [4] was “inactive” in each case. The activity change, negative = inhibition in assay [5] was 1.89% (inactive). Moreover, the max response in assay [5] (setting [6]) is 10.4%; in assay [5] (setting [7]), 14.9%.
As for `Cc1c(S(=O)(=O)O)oc2c1C(=O)C(=O)c1c-2ccc2c1CCCC2(C)C`, the Potency in assay [1] was 10 µM (active). Moreover, the Potency result in assay [2], in assay [3] and in assay [4] was “inactive” each time. Further, the activity change, negative = inhibition in assay [5] was 4.38% (inactive). The values for the max response in assay [5] (setting [6]) and in assay [5] (setting [7]) were 7.96% and 15.5%, respectively.
In the case of `COC(=O)CC1C(C)(C)C(O)C2CC3=C4CC(O)OC(c5ccoc5)[C@]4(C)CCC3[C@@]1(C)C2=O` (stereo partly drawn), the Potency in assay [1] is 3.16 µM (active). Further, the Potency entry in assay [2], in assay [3] and in assay [4] was “inactive” in each case. In addition, in assay [5], the activity change, negative = inhibition is -6.39% (inactive). Besides, the max response in assay [5] (setting [6]) was found to be 8.85%; in assay [5] (setting [7]) it was 5.28%.
For `COc1ccc2c(c1)CCC1C2CC[C@@]2(C)C(O)CCC12` (stereo partly drawn), the Potency result in assay [1], in assay [3] and in assay [4] was “inactive” throughout. Further, the activity change, negative = inhibition in assay [5] was 6.39% (inactive). Moreover, the max response in assay [5] (setting [6]) worked out at 9.55%; in assay [5] (setting [7]) it was 16.1%.
`COc1ccc(-c2oc3ccccc3c(=O)c2O)cc1OC`: the Potency in assay [1] was 20 µM (active). Besides, the Potency result in assay [2], in assay [3] and in assay [4] was “inactive” each time. Besides, the activity change, negative = inhibition in assay [5] is 7.98% (inactive). Moreover, the max response in assay [5] (setting [6]) stood at 6.61%; in assay [5] (setting [7]), 24.2%.
For `COc1cc(O)c(C(C)=O)c(OC)c1`, in assay [1], the Potency is 25.1 µM (active). Moreover, the Potency entry in assay [2], in assay [3] and in assay [4] was “inactive” throughout. Also, the activity change, negative = inhibition in assay [5] was 4.43% (inactive). Besides, the max response in assay [5] (setting [6]) is 20%; in assay [5] (setting [7]) it was 28.9%.
On to `CCCCCCCC/C=C/CCCCCCCCOP(=O)([O-])OCC[N+](C)(C)C`, for which the Potency entry in assay [1], in assay [3] and in assay [4] was “inactive” in each case. Besides, in assay [5], the activity change, negative = inhibition is 12.8% (inactive). Moreover, the max response stood at 12.4% in assay [5] (setting [6]) and 28.9% in assay [5] (setting [7]).
As to `CC(=O)O[C@@]1(C(C)=O)CCC2C3C=C(Cl)C4=CC(=O)CC[C@]4(C)C3CC[C@]21C` (stereo partly drawn), the Potency result in assay [1], in assay [3] and in assay [4] was “inactive” each time. In addition, in assay [5], the activity change, negative = inhibition is -2.19% (inactive). In addition, the max response in assay [5] (setting [6]) was -10.2%; in assay [5] (setting [7]), -9.83%.
Consider `CC(=O)OC1CC2C(C)(C)C(=O)CC[C@]2(C)C2CC[C@@]3(C)C(c4ccoc4)OC(=O)C4OC43[C@]12C` (stereo partly drawn), for which the Potency in assay [1] is 3.98 µM (active). In addition, the Potency result in assay [2] and in assay [4] was “inactive” in each case. The activity change, negative = inhibition in assay [5] is 5.91% (inactive). The max response was found to be 22.7% in assay [5] (setting [6]) and 27.2% in assay [5] (setting [7]).
Consider `CC1OC(n2cc(F)c(=O)[nH]c2=O)C(O)C1O` (stereo not drawn), for which the Potency result in assay [1], in assay [3] and in assay [4] was “inactive” each time. In assay [5], the activity change, negative = inhibition is 5.38% (inactive). Also, the max response in assay [5] (setting [6]) worked out at 14%; in assay [5] (setting [7]), 19.9%.
Take `C=C[C@](C)(O)CCC1C(=C)CC(O)C2C(C)(C)CCCC12C` (stereo partly drawn): the Potency in assay [1] is 1.58 µM (active). Also, the Potency result in assay [2], in assay [3] and in assay [4] was “inactive” throughout. For the same compound, the activity change, negative = inhibition in assay [5] was 10.1% (inactive). The figures for the max response in assay [5] (setting [6]) and in assay [5] (setting [7]) were 7.01% and 14.1%, respectively.
As to `CC1=CCc2c(cc3oc(C)cc(=O)c3c2O)OC1`, the Potency in assay [1] was 25.1 µM (active). Besides, the Potency entry in assay [2], in assay [3] and in assay [4] was “inactive” each time. The activity change, negative = inhibition in assay [5] is 15.7% (inactive). Besides, the max response in assay [5] (setting [6]) came to 14.5%; in assay [5] (setting [7]) it was 19.5%.
For the compound `O=C(/C=C/c1ccccc1)c1ccc(O[C@H]2OC(CO)C(O)C(O)C2O)cc1O` (stereo partly drawn), the Potency entry in assay [1], in assay [3] and in assay [4] was “inactive” in each case. In addition, the activity change, negative = inhibition in assay [5] is -0.595% (inactive). The values for the max response in assay [5] (setting [6]) and in assay [5] (setting [7]) were 18.3% and 22.6%, respectively.
As for `COc1ccc(C(C)C(=O)c2ccc(O)cc2O)cc1` (stereo not drawn), the Potency in assay [1] is 3.98 µM (active). In addition, the Potency entry in assay [2] and in assay [4] was “inactive” throughout. The activity change, negative = inhibition in assay [5] was 0.578% (inactive). The max response was -18.6% in assay [5] (setting [6]) and -16.9% in assay [5] (setting [7]).
For `COC(=O)CC1C2(C)CC34OC5(C)O[C@@]6(C7/C(=C(/O)C(C)C)C(=O)OC(c8ccoc8)[C@]7(C)C(OC(C)=O)C(OC(C)=O)[C@]6(O5)[C@@]13C)C(OC(C)=O)[C@]4(O)C2OC(=O)C(C)C` (stereo partly drawn), the Potency in assay [1] is 12.6 µM (active). The Potency entry in assay [2], in assay [3] and in assay [4] was “inactive” throughout. Further, in assay [5], the activity change, negative = inhibition is 8.78% (inactive). The max response in assay [5] (setting [6]) stood at 16.6%; in assay [5] (setting [7]) it was 29.3%.
Regarding `c1ccc2c(c1)CN1CCCC1=N2`, the Potency entry in assay [1], in assay [2], in assay [3] and in assay [4] was “inactive” in each case. In assay [5], the activity change, negative = inhibition was 5.8% (inactive). Further, the max response turned out to be 4.77% in assay [5] (setting [6]) and 11.2% in assay [5] (setting [7]).
Take `COc1ccc(CC(=O)c2ccc(O)cc2O)cc1`: the Potency in assay [1] was 12.6 µM (active). Further, the Potency result in assay [2], in assay [3] and in assay [4] was “inactive” in each case. The activity change, negative = inhibition in assay [5] was 4.14% (inactive). In addition, the max response is -22.7% in assay [5] (setting [6]) and -16.5% in assay [5] (setting [7]).
On to `COc1ccc(C(=O)/C=C/c2ccccc2)cc1`, for which the Potency entry in assay [1], in assay [3] and in assay [4] was “inactive” throughout. Further, the activity change, negative = inhibition in assay [5] was 8.41% (inactive). Further, the max response in assay [5] (setting [6]) is -9.97%; in assay [5] (setting [7]), -1.31%.
Take `CC(CCC(=O)O)C1CCC2C3CC[C@H]4CC(O)CC[C@@]4(C)C3C=C[C@]12C` (stereo partly drawn): the Potency entry in assay [1], in assay [3] and in assay [4] was “inactive” throughout. In addition, the activity change, negative = inhibition in assay [5] was 5.52% (inactive). The max response in assay [5] (setting [6]) worked out at 9.1%; in assay [5] (setting [7]), 18.3%.
